Assay results from PubChem BioAssay (NCATS).
Inconclusive results are not listed. Where a call stands in place of a potency, no number is given. Calls of active or inactive are those of the source. The call rests on the fitted dose curve; in most records, active means well fitted cell-killing curve with a large enough effect; inconclusive means small, poorly fitted or top-dose-only effect, or effect the other way; inactive means no such curve, though single readings can be large or run the other way.

Experiments:
[1] = Viability qHTS for spleen associated tyrosine kinase inhibitor (SYKi) naive MV4-11 cells (AID 1963823); conditions: MV4-11 AML viability, CellTiter-Glo luminescence, 72 h; series mostly up to 45 µM; further: nearly all actives have a fitted effect of over 40% in size
Method in brief: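 Read-out: CellTiter-Glo luminescence. Exposure: 72 hr, 37 C, 5% CO2, 95% humidity. Cells: MV4-11 without SYK inhibitor history, 500/well, qHTS format.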

[2] = Viability qHTS for spleen associated tyrosine kinase inhibitor (SYKi) drug resistant MV4-11 cells (AID 1963824); conditions: SYKi-resistant MV4-11 viability, CellTiter-Glo, 72 h; series mostly up to 45 µM; further: nearly all actives have a fitted effect of over 35% in size
Method in brief: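 SYK inhibitor-resistant MV4-11 AML cells, 500 per well, added to predispensed compounds and incubated 72 hr at 37 C, 5% CO2. Viability measured by CellTiter-Glo luminescence after 10 min at room temperature.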
Potency means the concentration at half of the fitted maximal effect.

Row | Compound | Potency [1] | Potency [2]
1 | Oc1ccc(CNc2ccccc2F)c2cccnc12 | 2.91 µM (active) | 4.61 µM (active)
2 | COc1cccc(-c2cn(-c3ccc(CCN4CCC(O)CC4)cc3)c3ncnc(N)c23)c1 | 2.06 µM (active) | 2.31 µM (active)
3 | CS(=O)(=O)c1ccccc1N1CCN(c2nc3c(c(=O)[nH]2)CSCC3)CC1 | inactive | inactive
4 | CCC(C)/C=C(C)/C=C/C1=CC2=C(Cl)C(=O)C(C)(OC(C)=O)C(=O)C2=CN1C(CCCN=C(N)N)C(=O)O (stereo not given) | inactive | inactive
5 | C/C=C(\C)[C@@H]1C(C)=C[C@@H]2[C@H]([C@@H]1/C=C/C=C/C(=O)O)[C@@H](C)CC[C@@H]2O | 6.4 µM (active) | 3.6 µM (active)
6 | C=C1C(=O)OC2CC3(C)C(O)C(=O)C=C(C)C3CC12 (stereo not given) | 23.1 µM (active) | 7.31 µM (active)
7 | CN[C@H](C(=O)N[C@H](C(=O)N(C)[C@H](/C=C(\C)C(=O)O)C(C)C)C(C)(C)C)C(C)(C)c1ccccc1 | inactive | inactive
8 | C=C1C(=O)OC2CC(C)=C(C(C)CCCO[C@@H]3O[C@H](CO)[C@@H](O)[C@H](O)[C@H]3O)C(O)C12 (stereo not given in full) | inactive | inactive
9 | Cc1noc(C)c1-c1cc(O)cc(C(O)c2ccccc2)c1 (stereo not given) | 1.46 µM (active) | 1.46 µM (active)
10 | CN[C@H](CC(C)C)C(=O)N[C@H]1C(=O)N[C@@H](CC(N)=O)C(=O)N[C@H]2C(=O)N[C@H]3C(=O)N[C@H](C(=O)N[C@H](C(=O)O)c4cc(O)cc(O)c4-c4cc3ccc4O)[C@H](O[C@H]3C[C@](C)(N)[C@@H](O)[C@H](C)O3)c3ccc(c(Cl)c3)Oc3cc2cc(c3O[C@@H]2O[C@H](CO)[C@@H](O)[C@H](O)[C@H]2O[C@H]2C[C@](C)(NCc3ccc(-c4ccc(Cl)cc4)cc3)[C@@H](O)[C@H](C)O2)Oc2ccc(cc2Cl)[C@H]1O | inactive | inactive
